17 molecules from ChEMBL document CHEMBL1961873, “Compounds: GSK PKIS; Assays: Nanosyn kinase panel” (2012) can be followed below.

The target in assay [1] is Mast/stem cell growth factor receptor Kit (Homo sapiens) (UniProt P10721). The settings on record: at 1 µM.
The test system of assay [2] is Mast/stem cell growth factor receptor Kit (Homo sapiens), P10721 [D816V]. The settings on record: at 0.1 µM.
Assay [3] shares this test system. The settings on record: at 1 µM.
Assay [4] has as its system Mast/stem cell growth factor receptor Kit (Homo sapiens), P10721 [T670I]. The settings on record: at 0.1 µM.
Assay [5] has the same test system. The settings on record: at 1 µM.
For assay [6], the system named is Mast/stem cell growth factor receptor Kit (Homo sapiens), P10721 [V560G]. The settings on record: at 0.1 µM.
The test system is the same in assay [7]. The settings on record: at 1 µM.
Assay [8] addresses Tyrosine-protein kinase Lck (Homo sapiens) (UniProt P06239). The settings on record: at 0.1 µM.
Assay [9] shares this target. The settings on record: at 1 µM.
Assay [10] deals with Leukocyte tyrosine kinase receptor (Homo sapiens) (UniProt P29376). The settings on record: at 0.1 µM.
Leukocyte tyrosine kinase receptor (Homo sapiens), sequence (P29376 whole entry): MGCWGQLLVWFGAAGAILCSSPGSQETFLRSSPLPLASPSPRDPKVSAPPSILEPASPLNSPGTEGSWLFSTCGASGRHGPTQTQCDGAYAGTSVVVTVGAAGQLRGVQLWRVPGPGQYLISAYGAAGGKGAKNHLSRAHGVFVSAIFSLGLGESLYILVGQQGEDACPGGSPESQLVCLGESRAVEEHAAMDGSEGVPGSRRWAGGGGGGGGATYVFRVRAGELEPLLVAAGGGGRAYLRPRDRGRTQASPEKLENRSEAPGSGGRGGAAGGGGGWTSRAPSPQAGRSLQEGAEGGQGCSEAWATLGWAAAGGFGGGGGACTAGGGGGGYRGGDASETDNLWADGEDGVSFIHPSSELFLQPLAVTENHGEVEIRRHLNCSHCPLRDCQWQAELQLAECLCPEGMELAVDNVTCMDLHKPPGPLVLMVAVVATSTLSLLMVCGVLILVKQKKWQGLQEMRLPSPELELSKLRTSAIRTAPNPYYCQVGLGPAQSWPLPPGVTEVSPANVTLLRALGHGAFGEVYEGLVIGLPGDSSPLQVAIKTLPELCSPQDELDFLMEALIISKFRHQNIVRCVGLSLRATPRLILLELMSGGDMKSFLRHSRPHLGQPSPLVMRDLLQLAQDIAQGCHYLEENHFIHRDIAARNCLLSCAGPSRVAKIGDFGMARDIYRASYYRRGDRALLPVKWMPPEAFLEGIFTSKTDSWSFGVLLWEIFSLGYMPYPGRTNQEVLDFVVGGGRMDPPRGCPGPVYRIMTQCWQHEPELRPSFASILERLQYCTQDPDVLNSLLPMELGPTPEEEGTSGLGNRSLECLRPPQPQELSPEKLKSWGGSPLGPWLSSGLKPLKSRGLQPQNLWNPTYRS

Mast/stem cell growth factor receptor Kit (Homo sapiens), P10721 [V560G], sequence (P10721 whole entry V560G): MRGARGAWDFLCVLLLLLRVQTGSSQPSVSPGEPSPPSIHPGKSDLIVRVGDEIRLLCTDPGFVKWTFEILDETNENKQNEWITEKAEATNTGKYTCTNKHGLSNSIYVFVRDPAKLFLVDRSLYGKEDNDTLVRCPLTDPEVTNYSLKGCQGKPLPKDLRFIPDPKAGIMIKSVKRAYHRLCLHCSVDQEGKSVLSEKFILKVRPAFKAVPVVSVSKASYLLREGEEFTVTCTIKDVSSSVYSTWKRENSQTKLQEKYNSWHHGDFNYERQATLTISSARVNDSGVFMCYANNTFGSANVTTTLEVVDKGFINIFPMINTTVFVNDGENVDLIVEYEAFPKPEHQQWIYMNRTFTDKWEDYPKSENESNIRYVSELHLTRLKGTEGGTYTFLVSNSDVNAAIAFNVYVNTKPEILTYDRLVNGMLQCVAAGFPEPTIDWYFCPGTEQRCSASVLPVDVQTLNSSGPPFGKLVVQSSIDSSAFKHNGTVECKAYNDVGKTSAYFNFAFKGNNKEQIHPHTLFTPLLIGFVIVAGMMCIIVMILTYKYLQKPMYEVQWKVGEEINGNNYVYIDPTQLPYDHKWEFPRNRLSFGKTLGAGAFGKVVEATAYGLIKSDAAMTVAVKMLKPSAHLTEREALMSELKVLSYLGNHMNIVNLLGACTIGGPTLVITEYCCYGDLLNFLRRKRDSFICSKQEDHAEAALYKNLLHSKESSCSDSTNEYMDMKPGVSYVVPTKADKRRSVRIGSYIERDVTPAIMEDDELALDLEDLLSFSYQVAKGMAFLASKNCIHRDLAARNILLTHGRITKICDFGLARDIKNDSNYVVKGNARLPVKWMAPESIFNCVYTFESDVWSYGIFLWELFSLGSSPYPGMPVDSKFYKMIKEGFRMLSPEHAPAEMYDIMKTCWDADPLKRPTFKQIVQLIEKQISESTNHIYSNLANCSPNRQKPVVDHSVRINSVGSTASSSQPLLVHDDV
Mast/stem cell growth factor receptor Kit (Homo sapiens), P10721 [D816V], sequence (P10721 whole entry D816V): as the sequence (P10721 whole entry V560G) above, with G560V, D816V counted along it
Mast/stem cell growth factor receptor Kit (Homo sapiens), P10721 [T670I], sequence (P10721 whole entry T670I): as the sequence (P10721 whole entry V560G) above, with G560V, T670I counted along it
Mast/stem cell growth factor receptor Kit (Homo sapiens), sequence (P10721 whole entry): as the sequence (P10721 whole entry V560G) above, with G560V counted along it
Tyrosine-protein kinase Lck (Homo sapiens), sequence (P06239 2-509 limits assumed): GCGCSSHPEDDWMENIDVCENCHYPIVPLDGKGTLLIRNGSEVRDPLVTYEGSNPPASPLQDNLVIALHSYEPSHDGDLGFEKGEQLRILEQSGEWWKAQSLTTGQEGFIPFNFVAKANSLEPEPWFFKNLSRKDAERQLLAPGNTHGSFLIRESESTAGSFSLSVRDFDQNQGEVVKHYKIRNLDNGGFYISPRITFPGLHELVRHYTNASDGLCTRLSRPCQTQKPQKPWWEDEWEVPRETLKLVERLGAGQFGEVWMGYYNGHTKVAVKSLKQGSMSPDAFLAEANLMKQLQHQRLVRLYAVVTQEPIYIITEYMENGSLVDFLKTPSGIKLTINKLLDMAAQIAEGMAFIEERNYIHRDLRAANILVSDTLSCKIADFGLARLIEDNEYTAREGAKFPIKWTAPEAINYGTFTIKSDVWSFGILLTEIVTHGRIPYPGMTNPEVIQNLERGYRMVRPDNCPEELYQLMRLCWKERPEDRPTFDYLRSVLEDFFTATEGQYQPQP

The term inhibition denotes the drop in the measured response relative to a control, in per cent. With `COc1cc(C)c(NC(=O)CN(C)C)cc1Nc1nc(Nc2cccc(F)c2C(N)=O)c2cc[nH]c2n1`, the inhibition in assay [1] was 4.07%; in assay [2], 2.88%; in [3] it was 1.48%; in assay [4] it was 0.3%; in assay [5], 0.56%; in assay [6], 0.02%. For the same molecule, the inhibition stood at 0.48% in assay [7], 1.38% in assay [8], 1.74% in assay [9] and 92.9% in [10].
Regarding `NS(=O)(=O)c1ccc(N/N=C2\C(=O)Nc3ccc(C(=O)NCCc4c[nH]cn4)cc32)cc1`, the inhibition was 7.76% in [1]; 3.86% in assay [2]; 6.74% in [3]; 3.65% in [4]; 4% in assay [5]; -1.9% in assay [6]. Also, the inhibition in assay [7] is 3.01%; in assay [8], 4.09%; in assay [9], 9.31%; in assay [10] it was 5.2%.
With `CCn1c(-c2nonc2N)nc2c(C#CC(C)(C)O)nc(CN3CCCC3)cc21`, the inhibition is 0.93% in assay [1]; -0.84% in [2]; 1.18% in assay [3]; -0.82% in assay [4]; -3.13% in assay [5]; 1.79% in assay [6]. Also, the inhibition in [7] is 4.31%; in [8] it was -0.53%; in assay [9] it was 1.3%; in assay [10] it was 0.56%.
Take `CNC(=O)c1cncc(/C=C/c2c(Cl)cccc2Cl)c1`: the inhibition was 33.4% in assay [1]; 2.74% in [2]; 1.88% in assay [3]; 0.36% in assay [4]; 0.46% in assay [5]; -1.49% in [6]. The inhibition in assay [7] turned out to be 10.9%; in [8], 1.21%; in [9], 9.89%; in [10], 3.47%.
On to `COc1ccccc1Nc1ncc(-c2ccccc2)o1`, for which the inhibition turned out to be 98.2% in assay [1]; 4.74% in [2]; 6.9% in [3]; 17.8% in assay [4]; 77.7% in [5]; 31.5% in [6]. The inhibition in assay [7] was 85.5%; in [8], 4.55%; in [9], 9.64%; in assay [10] it was 3.5%.
As to `COC(=O)Nc1nc2cc(Oc3ccc(NC(=O)Nc4cccc(C(=O)O)c4)cc3)ccc2[nH]1`, the inhibition in assay [1] is 18.8%; in assay [2], 1.22%; in [3] it was 3.73%; in assay [4] it was -0.34%; in [5], 2.75%; in assay [6] it was 5.8%. For the same molecule, the inhibition in [7] is 15.5%; in assay [8], -2.73%; in assay [9], -2.81%; in assay [10], 0.33%.
Take `CS(=O)(=O)CCNCc1ccc(-c2ccc3ncnc(Nc4ccc(OCc5cccc(F)c5)c(C(F)(F)F)c4)c3c2)o1`: the inhibition in assay [1] is 4.6%; in assay [2] it was 5.18%; in assay [3], 2.67%; in assay [4] it was 4.9%; in assay [5], 4.53%; in assay [6], -3.52%. Besides, the inhibition in [7] was -0.7%; in assay [8], 1.82%; in [9], 3.95%; in assay [10] it was 3.59%.
For the molecule `NCc1ccc(-c2nc(-c3ccc(Cl)c(O)c3)c(-c3ccncc3)[nH]2)cc1`, the inhibition is 2.11% in [1]; 1.93% in assay [2]; 5.11% in assay [3]; -0.4% in assay [4]; 0.77% in [5]; 1.37% in [6]. For the same molecule, the inhibition in assay [7] was 6.11%; in [8], 5.93%; in assay [9] it was 33%; in assay [10], 1%.
As for `Cc1cc(O)cc(C)c1/C=C/c1cncc(-c2nn[nH]n2)c1`, the inhibition in [1] was 65.5%; in assay [2] it was 5.64%; in assay [3], 3.74%; in assay [4], 1.04%; in assay [5], 3.66%; in [6], -0.1%. Moreover, the inhibition in assay [7] stood at 22.1%; in assay [8], 1.97%; in assay [9], 42.5%; in assay [10], 6.07%.
On to `CCN1CCC(CC(=O)Nc2n[nH]c3nc(-c4cccs4)c(Br)cc23)CC1`, for which the inhibition is -0.08% in assay [1]; -1.28% in assay [2]; -0.19% in [3]; -3.78% in assay [4]; 0.16% in assay [5]; 3.05% in assay [6]. The inhibition in [7] is 2.07%; in [8], -1.7%; in assay [9] it was 4.73%; in [10] it was 0.15%.
On to `c1cnn2ncc(-c3ccnc(Nc4ccc5c(c4)OCCO5)n3)c2c1`, for which the inhibition in assay [1] worked out at 106%; in assay [2], 3.21%; in assay [3] it was 9.72%; in assay [4] it was 49.2%; in assay [5], 93.3%; in assay [6], 38.1%. The inhibition in [7] was 83.5%; in assay [8], 3.28%; in assay [9], 9.06%; in [10] it was 6.2%.
Turning to `Nc1ncnc2occ(-c3ccc(NC(=O)Nc4cc(C(F)(F)F)cc(C(F)(F)F)c4)cc3)c12`, the inhibition is 90.6% in assay [1]; -2.07% in assay [2]; 10.8% in assay [3]; 22% in [4]; 88.4% in assay [5]; 33.8% in assay [6]. In addition, the inhibition in assay [7] is 82.2%; in assay [8], 6.28%; in assay [9], 38.8%; in assay [10], 2.1%.
As for `CS(=O)(=O)CCN(CC#N)Cc1ccc(-c2ccc3ncnc(Nc4ccc(OCc5cccc(F)c5)c(Cl)c4)c3c2)o1`, the inhibition is 0.7% in [1]; 3.19% in assay [2]; 2.53% in assay [3]; 2.04% in [4]; 0.88% in [5]; -0.55% in assay [6]. Moreover, the inhibition in assay [7] was -2.04%; in assay [8] it was -1.83%; in [9], -3.92%; in [10], 1.4%.
Consider `Fc1cccc(COc2ccc(Nc3ncnc4sc(-c5cccs5)cc34)cc2Cl)c1`, for which the inhibition in assay [1] was 6.67%; in [2] it was 4.5%; in [3] it was 1.72%; in assay [4] it was 1.75%; in assay [5] it was 2.96%; in [6], 4.3%. The inhibition in [7] is 2.12%; in assay [8], 0.99%; in [9], 3.56%; in assay [10] it was -0.03%.
In the case of `Cc1ccc(NC(=O)c2ccnc(N3CCCC3)c2)cc1-c1ccc(C(=O)NCC2CC2)cc1`, the inhibition was found to be 2.92% in [1]; 2.61% in assay [2]; 7.08% in assay [3]; 2.54% in assay [4]; 3.2% in assay [5]; 0.26% in [6]. Further, the inhibition in assay [7] is 1.23%; in assay [8], -3.71%; in [9], 1.56%; in assay [10], 2.27%.
As for `CCc1cccc(NC(=O)Nc2ccc(Oc3ccc4nc(NC(=O)OC)[nH]c4c3)cc2)c1`, the inhibition was determined as 93% in assay [1]; 0.55% in assay [2]; 0% in assay [3]; 58.6% in assay [4]; 69.8% in [5]; 65.6% in assay [6]. Further, the inhibition in assay [7] was found to be 74.1%; in assay [8], 5.87%; in assay [9], 8.47%; in assay [10], 1.87%.
Consider `NC(=O)c1ccc(-c2nc(-c3ccccn3)c(-c3ccc4c(c3)OCO4)[nH]2)cc1`, for which the inhibition came out at 4.68% in assay [1]; 7.73% in assay [2]; 5.29% in [3]; 0.05% in [4]; 1.28% in assay [6]; 6.23% in assay [7]. Also, the results for the inhibition in assay [8], in assay [9] and in [10] were 2.19%, 4.07% and 3.03%, respectively.
